Test results: PubChem BioAssay
The source made the active and inactive calls.

Legend:
[1] = small molecules captured by biotinylated probe aFSTL3 – biochemical, small-molecule microarray, fluorescence 635/667, stem cell growth factor project, primary screen (AID 1064); settings: higher = more signal;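 further: measures binding of the biotinylated anti-FSTL3 antibody to printed compounds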
[2] = binders from COS7 lysate, DM2A8 probe, primary screen, torsin A project, cell lysate, small-molecule microarray, fluorescence 635/667 (AID 1065); settings: higher = more signal, COS7 lysate expressing mutant human TOR1A
[3] = small molecules captured by biotinylated probe aFGF2 – biochemical, small-molecule microarray, fluorescence 635/667, stem cell growth factor project, primary screen (AID 1067); settings: higher = more signal;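 further: measures binding of biotinylated aFGF2 protein to printed compounds on slides; z-score merges feature fluorescence and signal-to-noise across triplicate slides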
[4] = small molecules captured by biotinylated probe aFGF10 – biochemical, small-molecule microarray, fluorescence 635/667, stem cell growth factor project, primary screen (AID 1071); settings: higher = more signal;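 further: score merges 667 nm spot intensity and signal to noise from triplicate slides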
[5] = target: Neurogenic locus notch homolog protein 2 (Homo sapiens) (UniProt Q04721); assay: small molecules binding Notch2 protein – biochemical, small-molecule microarray, 635 nm fluorescence, stem cell growth factors, primary screen (AID 1073); settings: higher = more signal
Sequence of Neurogenic locus notch homolog protein 2 (Homo sapiens) (Q04721 whole entry, looked up, canonical isoform): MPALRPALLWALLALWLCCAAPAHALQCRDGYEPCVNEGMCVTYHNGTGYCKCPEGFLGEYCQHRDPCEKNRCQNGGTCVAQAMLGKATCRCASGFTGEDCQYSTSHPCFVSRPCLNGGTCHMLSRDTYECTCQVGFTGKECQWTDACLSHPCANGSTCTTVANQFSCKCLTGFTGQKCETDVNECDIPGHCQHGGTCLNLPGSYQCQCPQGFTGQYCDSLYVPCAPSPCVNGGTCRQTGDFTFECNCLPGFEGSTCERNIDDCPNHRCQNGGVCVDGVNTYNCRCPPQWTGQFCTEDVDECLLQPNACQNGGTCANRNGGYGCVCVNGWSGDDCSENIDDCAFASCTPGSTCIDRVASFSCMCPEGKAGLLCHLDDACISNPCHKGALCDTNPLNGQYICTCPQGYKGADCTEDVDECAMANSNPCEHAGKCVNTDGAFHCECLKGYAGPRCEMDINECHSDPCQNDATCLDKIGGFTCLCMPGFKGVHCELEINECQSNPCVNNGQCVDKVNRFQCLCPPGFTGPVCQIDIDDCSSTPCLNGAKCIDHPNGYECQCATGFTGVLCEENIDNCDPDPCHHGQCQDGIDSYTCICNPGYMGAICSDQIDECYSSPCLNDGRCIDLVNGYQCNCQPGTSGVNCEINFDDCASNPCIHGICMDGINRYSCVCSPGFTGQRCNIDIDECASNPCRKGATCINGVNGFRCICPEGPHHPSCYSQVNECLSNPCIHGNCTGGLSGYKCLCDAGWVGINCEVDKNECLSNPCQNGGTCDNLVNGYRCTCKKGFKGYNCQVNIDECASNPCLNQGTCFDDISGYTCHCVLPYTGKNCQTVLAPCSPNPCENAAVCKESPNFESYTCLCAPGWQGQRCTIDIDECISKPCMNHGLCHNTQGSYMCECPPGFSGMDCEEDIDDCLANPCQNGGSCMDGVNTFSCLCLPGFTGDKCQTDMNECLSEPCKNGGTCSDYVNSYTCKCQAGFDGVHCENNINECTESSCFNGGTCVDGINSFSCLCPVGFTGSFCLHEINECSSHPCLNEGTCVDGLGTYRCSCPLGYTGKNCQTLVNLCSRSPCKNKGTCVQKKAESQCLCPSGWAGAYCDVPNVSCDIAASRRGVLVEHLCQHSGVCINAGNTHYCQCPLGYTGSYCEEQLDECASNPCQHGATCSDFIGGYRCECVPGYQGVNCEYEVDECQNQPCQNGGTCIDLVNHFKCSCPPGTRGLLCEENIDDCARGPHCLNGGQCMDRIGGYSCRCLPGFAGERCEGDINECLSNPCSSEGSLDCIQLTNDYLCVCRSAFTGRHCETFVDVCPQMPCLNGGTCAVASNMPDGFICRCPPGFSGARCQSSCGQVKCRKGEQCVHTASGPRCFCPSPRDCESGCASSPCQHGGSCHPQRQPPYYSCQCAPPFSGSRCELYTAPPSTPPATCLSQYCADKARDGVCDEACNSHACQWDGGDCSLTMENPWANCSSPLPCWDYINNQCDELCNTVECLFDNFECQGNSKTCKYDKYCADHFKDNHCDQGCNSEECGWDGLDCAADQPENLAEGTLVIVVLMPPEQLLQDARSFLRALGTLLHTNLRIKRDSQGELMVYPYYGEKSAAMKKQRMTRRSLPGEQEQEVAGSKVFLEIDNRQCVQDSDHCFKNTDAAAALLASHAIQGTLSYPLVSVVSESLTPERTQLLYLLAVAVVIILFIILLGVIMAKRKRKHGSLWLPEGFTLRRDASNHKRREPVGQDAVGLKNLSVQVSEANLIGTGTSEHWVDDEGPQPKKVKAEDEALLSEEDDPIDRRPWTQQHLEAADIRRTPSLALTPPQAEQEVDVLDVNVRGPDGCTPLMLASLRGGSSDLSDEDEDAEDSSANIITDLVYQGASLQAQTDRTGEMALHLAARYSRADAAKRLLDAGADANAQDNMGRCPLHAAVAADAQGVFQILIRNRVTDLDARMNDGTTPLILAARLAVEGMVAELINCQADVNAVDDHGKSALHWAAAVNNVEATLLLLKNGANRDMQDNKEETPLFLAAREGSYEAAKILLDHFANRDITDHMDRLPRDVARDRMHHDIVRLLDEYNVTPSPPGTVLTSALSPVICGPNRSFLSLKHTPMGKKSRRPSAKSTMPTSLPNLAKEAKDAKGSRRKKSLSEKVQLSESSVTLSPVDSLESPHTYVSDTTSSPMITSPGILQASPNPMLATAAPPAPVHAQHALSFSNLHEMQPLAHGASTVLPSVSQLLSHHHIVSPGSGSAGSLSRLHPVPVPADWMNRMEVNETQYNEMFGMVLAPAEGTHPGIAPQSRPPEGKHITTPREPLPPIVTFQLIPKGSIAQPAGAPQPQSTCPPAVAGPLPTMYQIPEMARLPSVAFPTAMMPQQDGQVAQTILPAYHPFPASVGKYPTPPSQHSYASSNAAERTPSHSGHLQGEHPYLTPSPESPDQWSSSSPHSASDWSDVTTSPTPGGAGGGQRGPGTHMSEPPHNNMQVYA

[6] = target: Pro-neuregulin-1, membrane-bound isoform (Homo sapiens) (UniProt Q02297); assay: small molecules binding neuregulin-1 protein – biochemical, small-molecule microarray, fluorescence 635/667, psychiatric disease protein project, primary screen (AID 1075); settings: NRG1 binding, 635 nm fluorescence, higher = more signal;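 further: score combines 667 nm spot fluorescence with signal to noise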
Sequence of Pro-neuregulin-1, membrane-bound isoform (Homo sapiens) (Q02297 whole entry, looked up, the tested form may be a part, canonical isoform): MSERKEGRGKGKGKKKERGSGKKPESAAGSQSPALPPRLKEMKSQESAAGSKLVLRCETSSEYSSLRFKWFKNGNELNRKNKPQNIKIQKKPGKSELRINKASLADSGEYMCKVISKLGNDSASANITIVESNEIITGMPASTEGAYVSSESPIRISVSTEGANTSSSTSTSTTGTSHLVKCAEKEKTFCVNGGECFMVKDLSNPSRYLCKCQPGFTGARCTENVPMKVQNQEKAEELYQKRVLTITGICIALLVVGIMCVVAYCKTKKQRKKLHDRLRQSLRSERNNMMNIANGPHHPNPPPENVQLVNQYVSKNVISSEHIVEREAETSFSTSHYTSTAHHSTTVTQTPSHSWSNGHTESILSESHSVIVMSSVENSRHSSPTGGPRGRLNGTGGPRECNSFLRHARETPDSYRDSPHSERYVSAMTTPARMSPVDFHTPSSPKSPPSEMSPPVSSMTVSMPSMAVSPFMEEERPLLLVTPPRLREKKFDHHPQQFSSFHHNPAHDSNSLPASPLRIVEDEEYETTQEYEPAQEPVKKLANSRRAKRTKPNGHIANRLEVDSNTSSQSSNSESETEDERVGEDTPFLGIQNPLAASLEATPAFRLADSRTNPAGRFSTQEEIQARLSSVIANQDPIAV

[7] = tested on: Neuregulin-1 EGF-like domain; assay: small molecules binding NRG1 EGF domain – biochemical, small-molecule microarray, 635 nm fluorescence, primary screen (AID 1081); settings: higher = more signal;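 further: binding of the protein to compounds printed on small-molecule microarray slides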
[8] = FRG1 expression reporter modulators in myotubes – cell-based, C2C12 myotubes, firefly/Renilla luciferase, luminescence, FRG1 inhibition for FSHD, primary screen (AID 1084); settings: FRG1 promoter luciferase, higher = more signal, called active from +8 up or from −8 down
[9] = small molecules captured by biotinylated probe aFST – biochemical, small-molecule microarray, fluorescence 635/667, stem cell growth factor project, primary screen (AID 1086); settings: higher = more signal;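 further: score merges 667 nm fluorescence with signal-to-noise of each printed compound spot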
[10] = binders of probe aHhip on microarray, primary screen, stem cell growth factor project, biochemical, small-molecule microarray, fluorescence 635/667 (AID 1087); settings: higher = more signal;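 further: score merges spot fluorescence at 667nm with spot signal to noise ratio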

COC(=O)c1c2oc(c1C(=O)OC)C(=O)N1CCC[C@H]1Cn1nncc1CN(Cc1ccccc1)C(=O)N[C@H](CO)CC2
composite z-score [1]: 1.31
composite z-score [2]: 0.0712
composite z-score [3]: -0.0597
composite z-score [4]: 0.627
composite z-score [5]: 0.201
composite z-score [6]: 0.655
composite z-score [7]: 0.803
z-score [8]: -0.606 (inactive)
composite z-score [9]: -0.152
composite z-score [10]: -0.353

C=CCNC(=O)[C@H]1[C@@H]2C(=O)O[C@@H](c3ccccc3)[C@@H](c3ccccc3)N2[C@@H](c2ccc(O)cc2)[C@]12C(=O)N(C(=O)OCCOC)c1ccc(C#CCC(C(=O)OC)C(=O)OC)cc12
composite z-score [1]: -0.114
composite z-score [2]: 0.85
composite z-score [3]: -0.0422
composite z-score [4]: 0.453
composite z-score [5]: 0.719
composite z-score [6]: 0.225
composite z-score [7]: 1.21
z-score [8]: 0.172 (inactive)
composite z-score [9]: 0.376
composite z-score [10]: -0.162

C[C@@]12COC[C@]13C=C(Br)[C@H](C2)[C@@]1(CO1)C3=O
composite z-score [1]: 0.129
composite z-score [2]: -1.21
composite z-score [3]: -0.04
composite z-score [4]: -0.455
composite z-score [5]: -0.895
composite z-score [6]: -0.708
composite z-score [7]: -1.12
z-score [8]: -0.293 (inactive)
composite z-score [9]: -0.476
composite z-score [10]: -0.134

C=C(CCCC)C(=O)CC[C@@H](OC(=O)c1cccnc1)c1ccc(OCCO)cc1
composite z-score [1]: -0.449
composite z-score [2]: 0.887
composite z-score [3]: -0.0894
composite z-score [4]: 0.681
composite z-score [5]: 0.214
composite z-score [6]: 0.89
composite z-score [7]: 1.19
z-score [8]: 0.84 (inactive)
composite z-score [9]: 0.204
composite z-score [10]: -0.0645

COc1ccc([Si](C)(C)[C@@H]2[C@@H](CC(=O)N3Cc4ccccc4C[C@H]3CO)O[C@]3(C(=O)N(Cc4ccc(N5CCC5=O)cc4)c4ccccc43)[C@H]2C)cc1
composite z-score [1]: -0.406
composite z-score [2]: 0.351
composite z-score [3]: -0.12
composite z-score [4]: 0.163
composite z-score [5]: 0.291
composite z-score [6]: 0.636
composite z-score [7]: 0.866
z-score [8]: -1.63 (inactive)
composite z-score [9]: 0.246
composite z-score [10]: -0.23

COCCOC(=O)N1C(=O)[C@@]2(c3cc(C#CC4(O)CCCCCC4)ccc31)[C@H](c1ccc(OCCO)cc1)N1[C@H](c3ccccc3)[C@H](c3ccccc3)OC(=O)[C@H]1[C@@H]2C(=O)Nc1nc2ccccc2s1
composite z-score [1]: 0.676
composite z-score [2]: 0.54
composite z-score [3]: -0.0234
composite z-score [4]: 0.874
composite z-score [5]: 1.32
composite z-score [6]: 0.526
composite z-score [7]: 1.04
z-score [8]: 3.79 (inactive)
composite z-score [9]: 1.08
composite z-score [10]: 0.245

[N-]=[N+]=Nc1ccccc1C[C@]1(C(=O)O)N=C(c2ccc(OCCCO)cc2)O[C@H]1c1ccccc1N=[N+]=[N-]
composite z-score [1]: 0.951
composite z-score [2]: 0.618
composite z-score [3]: 0.0857
composite z-score [4]: 0.619
composite z-score [5]: 1.23
composite z-score [6]: 1
composite z-score [7]: 1.04
z-score [8]: -1.57 (inactive)
composite z-score [9]: 0.992
composite z-score [10]: 0.543

CN1C(=O)[C@@H]2[C@@H](CC(COc3ccccc3)=C([C@H](O)CCc3ccccc3)[C@@H]2CO)C1=O
composite z-score [1]: -0.138
composite z-score [2]: 0.342
composite z-score [3]: -0.103
composite z-score [4]: -0.195
composite z-score [5]: -0.492
composite z-score [6]: -0.207
composite z-score [7]: -0.0233
z-score [8]: -2.39 (inactive)
composite z-score [9]: -0.167
composite z-score [10]: -0.236

CO[C@H]1O[C@H](CO)[C@@H](OC(=O)Nc2cccc(F)c2)[C@H](OC(=O)Nc2ccccc2-c2ccccc2)[C@H]1OC(=O)Nc1ccccc1-c1ccccc1
composite z-score [1]: -0.24
composite z-score [2]: 0.368
composite z-score [3]: 0.0591
composite z-score [4]: 0.64
composite z-score [5]: 1.53
composite z-score [6]: 1.72
composite z-score [7]: 1.35
z-score [8]: 0.322 (inactive)
composite z-score [9]: 1.36
composite z-score [10]: -0.247

C=C(COC)C(=O)CC[C@@H](OC(=O)c1cccnc1)c1ccccc1OCCO
composite z-score [1]: 0.403
composite z-score [2]: 1.66
composite z-score [3]: -0.122
composite z-score [4]: 0.276
composite z-score [5]: -0.427
composite z-score [6]: 0.754
composite z-score [7]: 0.655
z-score [8]: 0.0248 (inactive)
composite z-score [9]: 0.327
composite z-score [10]: 0.0176

COC(=O)[C@@]1(Cc2ccc(F)cc2)[C@H]2c3cc(C(=O)N(C)C)n(Cc4c(CO)[nH]cc(C)c4=O)c3C[C@H]2CN1C(=O)c1ccccc1
composite z-score [1]: 0.535
composite z-score [2]: -0.199
composite z-score [3]: 0.142
composite z-score [4]: 1.16
composite z-score [5]: 1.42
composite z-score [6]: 2.1
composite z-score [7]: 1.15
z-score [8]: 1.09 (inactive)
composite z-score [9]: 0.255
composite z-score [10]: -0.0237

C=CCC(OC(C)=O)[C@@H]1[C@@H](N(Cc2cccc3ccccc23)C(=O)Cc2ccc(F)cc2)c2cc(OCCCO)ccc2N1C(=O)c1ccc(-c2ccccc2)cc1 (stereo not given in full)
composite z-score [1]: 0.873
composite z-score [2]: -0.302
composite z-score [3]: -0.0427
composite z-score [4]: -0.387
composite z-score [5]: -0.648
composite z-score [6]: -0.61
composite z-score [7]: -0.802
z-score [8]: -1.83 (inactive)
composite z-score [9]: 0.392
composite z-score [10]: -0.14

COc1cc(NN2C(C(O)c3ccccc3)C=CC3C(=O)N(C)C(=O)C32)cc(OC)c1OC (stereo not given)
composite z-score [1]: 0.0217
composite z-score [2]: 0.48
composite z-score [3]: 0.0074
composite z-score [4]: 0.371
composite z-score [5]: 1.34
composite z-score [6]: 1.88
composite z-score [7]: 1.36
z-score [8]: 0.359 (inactive)
composite z-score [9]: 0.4
composite z-score [10]: -0.0672

COC(=O)[C@@]1(Cc2ccccc2CN=[N+]=[N-])N=C(c2ccc(OCCCO)cc2)O[C@H]1c1ccccc1
composite z-score [1]: 1.4
composite z-score [2]: -0.0284
composite z-score [3]: 0.118
composite z-score [4]: -0.774
composite z-score [5]: -0.0293
composite z-score [6]: 0.532
composite z-score [7]: 1.2
z-score [8]: -2.17 (inactive)
composite z-score [9]: 0.187
composite z-score [10]: -0.451
